Compound activity from PubChem BioAssay.
Pf growth 96h – inhibits malaria parasite growth, 96 h; Potency, µM (highest dose often 28.7 µM), most hits filed as inhibitors; actives 6.9% (n = 320,000); P. falciparum luciferase reporter growth, 96 h
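Two-generation exposure (96 h) targets delayed-death phenotype. Reporter parasites carrying integrated firefly luciferase, in red cells at 2% hematocrit and 0.05% parasitemia final, kept at 37 C, 5% CO2; luminescence loss indicates inhibition.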
CHX counter – counter-screen hit for Shiga toxin inhibitors, cycloheximide; cell reporter, cycloheximide protein synthesis inhibition counterscreen; max response, %; actives 12% (n = 300,000); in the data active = max response mostly above about 13%, no sharp cut-off; inactive = mostly below about 14%; also: read at 38.3 µM for the half of the compounds with a filed dose
Shiga toxin inh – inhibitors of Shiga toxin in Vero cells | inhibition, % at 38.7 µM | Vero cells, Shiga toxin protein synthesis inhibition reporter | actives 9.2% (n = 290,000); in the data active = inhibition mostly above about 28%, no sharp cut-off; inactive = mostly below about 43%
AMA1-RON2 inh – AMA1-RON2 (P. falciparum) interaction inhibition. Potency, µM (top dose mostly 58.2 µM), hits mostly inhibitors. AlphaScreen AMA1-biotinylated RON2 peptide binding. actives 0.2% (n = 360,000); also: nearly all actives have a fitted effect of over 45% in size
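AMA1 (3D7) with his tag at 25 nM final met compounds first, then biotinylated RON2 peptide at 25 nM; detection used donor plus acceptor beads, 10 µg/mL apiece, read by AlphaScreen after 30 min at room temperature.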
Pf growth 48h – inhibits P. falciparum growth in the first generation, 48 h; P. falciparum luciferase growth in erythrocytes, 48 h; Potency, µM (doses to about 28.7 µM), usual class: inhibitors; actives 5.9% (n = 310,000); AID 504832
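Here the parasites carry a stable luciferase gene and grow inside erythrocytes in Albumax-based RPMI medium with compound for one erythrocytic cycle. Activity is scored as loss of luminescent signal.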
SARS PLpro yeast – blocks SARS-CoV papain-like protease in a yeast assay | S. cerevisiae expressing SARS-CoV PLpro, growth rescue | Potency, µM (series often up to 32.9 µM), usual class: activators | actives 0.19% (n = 330,000); calls by dose curve; also: nearly all actives have a fitted effect of over 55% in size
Large screens that a line does not name were inactive; ! = a repeat was not active. Most compounds without a hit are left out; they make up all but 19% or so of the library. Unless noted, calls follow the shape of the dose curve; as a rule, active = well fitted curve in the direction sought with a large enough effect; inconclusive = small, poorly fitted or top-dose-only effect, or another doubt; inactive = no such curve, though single readings can be large; an effect the other way counts as inactive or inconclusive.

CCn1cc(C(=O)NCc2cccnc2)c(=O)c2cc(F)c(N3CCN(C(=O)c4ccco4)CC3)cc21	Pf growth 48h inconclusive (no result: Pf growth 96h)
CCC1CCc2sc(C(=O)NNC(=O)c3ccncc3)cc2C1 (centres undefined)	none (no result: CHX counter, Shiga toxin inh, SARS PLpro yeast)
CCCN(Cc1ccccc1)C(=O)Nc1ccc2c(c1)nnn2C	CHX counter 18.9, Shiga toxin inh 40.0
Cn1c(=O)c2c(ncn2CC(COCc2ccccc2)OCc2ccccc2)n(C)c1=O (centres undefined)	none
CC1CCCN(C(=O)Cn2nnc(-c3ccccc3F)n2)C1 (centres undefined)	CHX counter 39, Shiga toxin inh 49
CC(C)OC(=O)c1ccc(Cn2nnc3ccccc3c2=O)cc1	CHX counter 27, Shiga toxin inh 89 (no result: Pf growth 96h, Pf growth 48h)
COc1ccccc1CNS(=O)(=O)c1ccc2c(c1)N(C(C)=O)CCO2	none
O=C(C1CC(=O)N(c2ccc(F)cc2)C1)N1CCN(c2ccc(F)cc2)CC1 (centres undefined)	Pf growth 96h inconclusive
O=C(NCCc1ccc(Cl)cc1)c1cccc(NC2=NC3CS(=O)(=O)CC3S2)c1 (centres undefined)	none
Cc1ccc(S(=O)(=O)c2nc(Nc3ccccc3)sc2Cl)cc1	none
CC(C)(C)OC(=O)N(CCc1ccccc1)Cc1cccc(OCc2cccc(NC(=O)/C=C/c3ccccc3)c2)c1	none (no result: Pf growth 96h, CHX counter, Shiga toxin inh, Pf growth 48h, SARS PLpro yeast)
Cc1cc(NC(=O)CCC(=O)N(c2ccccc2)C(C(=O)NC2CCCCC2)c2cccs2)no1 (centres undefined)	Pf growth 96h 8.28µM, Pf growth 48h inconclusive
COc1ccc(C(C(=O)NC2CCCC2)N(Cc2cccnc2)C(=O)Cc2cccs2)c(OC)c1 (centres undefined)	Pf growth 96h inconclusive
Nc1c(Br)cc2c([nH]c(=O)c3ccccc32)c1Br	none (no result: Pf growth 96h, CHX counter, Shiga toxin inh, Pf growth 48h, SARS PLpro yeast)
CCCC(=O)Nc1nc(-c2ccccc2)ns1	CHX counter 86, Shiga toxin inh 28
O=C(NCC1CCCO1)c1cc(-c2ccccc2)on1 (centres undefined)	CHX counter 40, Shiga toxin inh 129
COc1ccc2nc(NC(=O)c3cnccn3)sc2c1	CHX counter 31, Shiga toxin inh 119 (no result: Pf growth 96h)
Cc1ccc(SCc2cn3cc(Cl)ccc3n2)cc1	CHX counter 52, Shiga toxin inh 62
c1ccc(N2CCN(c3ncnc4c3oc3ccccc34)CC2)cc1	none
CCCNC(=O)CNC(=O)c1ccc(C#N)cc1	none (no result: Pf growth 96h, CHX counter, Shiga toxin inh, Pf growth 48h)
CC(C)c1ccc(NC(=O)Cc2cn(C)c3ccccc23)cc1	Pf growth 96h inconclusive, CHX counter 14, AMA1-RON2 inh inconclusive
Cc1csc2c(N3CCN(C(=O)Nc4ccc(OC(F)(F)F)cc4)CC3)ncnc12	Pf growth 96h inconclusive, Pf growth 48h 1.5µM
O=C(Nc1ccc2ccccc2c1)c1ccc(Cl)cc1	Pf growth 96h 5.2µM, CHX counter 41, Shiga toxin inh 68
CCOc1ccccc1C(=O)Nc1cccc2ccccc12	none
CCOc1ccc2nc(COC(=O)c3ccncc3)c(C(=O)c3ccccc3)[n+]([O-])c2c1	CHX counter 27, Shiga toxin inh 52
CCN(CC)S(=O)(=O)c1cccc(C(=O)NCC2CCCO2)c1 (centres undefined)	none (no result: Pf growth 48h)
COCCCNCCOc1ccc(C(C)(C)c2ccccc2)cc1	Pf growth 96h inconclusive
COc1ccc(NC(=O)COC(=O)CNS(=O)(=O)c2ccc(C)cc2)c(OC)c1	none
COc1cc(/C=C/C(=O)OCC(=O)c2ccc3c(c2)NC(=O)CO3)ccc1OC(F)F	none (no result: CHX counter, Shiga toxin inh)
O=C(CNC(=O)c1ccco1)Nc1cc(Cl)ccc1N1CCOCC1	Pf growth 48h inconclusive (no result: Pf growth 96h)
Cc1cccn2c(=O)c3cc(C(=O)NCc4ccco4)c(=N)n(C4CCCCC4)c3nc12	Pf growth 48h 9.3µM
O=C(Cn1cnc2ccccc2c1=O)c1ccccc1	CHX counter 39, Shiga toxin inh 78
CCOC(=O)Cc1csc(SCc2nc3sc4c(c3c(=O)[nH]2)CCC4)n1	none (no result: Pf growth 96h)
CC(/C=C/c1ccco1)=N/NC(=O)Cc1cccs1	CHX counter 14, SARS PLpro yeast inconclusive
CN(CC(=O)Nc1ccc(OC(F)(F)F)cc1)C(=O)Cc1c(Cl)cccc1Cl	Pf growth 96h inconclusive, Pf growth 48h inconclusive
O=C(NC1CCSc2ccccc21)c1ccccc1F (centres undefined)	CHX counter 31, Shiga toxin inh 54
O=C(NCc1c(Cl)cccc1Oc1ccccc1)c1ccccc1	Pf growth 96h inconclusive
CC(=O)c1cccc(NC(=O)N2CCCC2C(=O)NCc2ccc3c(c2)OCO3)c1 (centres undefined)	Pf growth 96h 13.1µM, Pf growth 48h inconclusive
COc1cccc2sc3cc(C#Cc4ccccn4)ccc3c(=O)c12	AMA1-RON2 inh inconclusive (no result: Pf growth 96h, CHX counter, Shiga toxin inh, Pf growth 48h)
COc1ccc(N2CC(C(=O)Nc3c4c(nn3-c3ccccc3)CS(=O)(=O)C4)CC2=O)cc1 (centres undefined)	none
COc1ccc(CNC(=S)N2CCN(Cc3ccccc3)CC2)cc1	AMA1-RON2 inh inconclusive
CCOc1ccc(-n2c([S-])c(C(=O)Nc3ccc(S(=O)(=O)N4CCOCC4)cc3)[n+]3cc(C(N)=O)ccc23)cc1	Pf growth 96h inconclusive, Pf growth 48h 11.7µM
Fc1ccccc1Cc1noc(CN2CCC(OCc3cccnc3)CC2)n1	CHX counter 22, Shiga toxin inh 59
COc1cc(OC)c2ccc(=O)oc2c1C(CC(=O)N1CCCC1)c1ccc2c(c1)OCO2 (centres undefined)	Pf growth 96h inconclusive, Pf growth 48h 9.28µM
COc1ccc(-c2[nH]ncc2/C=C(/C#N)C(=O)NC2CCCCC2)cc1	Pf growth 96h 7.38µM, AMA1-RON2 inh inconclusive (no result: Pf growth 48h)
O=C(CSC(=S)N1CCCC1)c1ccccc1	CHX counter 48, Shiga toxin inh 67
CCOc1ccccc1NC(=O)CSc1ncnc2c1oc1ccccc12	CHX counter 22.8
Cc1ccc(OCCOc2cccc3ccc(C)nc23)c([N+](=O)[O-])c1	Pf growth 96h inconclusive, AMA1-RON2 inh inconclusive, Pf growth 48h inconclusive
O=C(Cn1nnc2ccccc21)OCC(=O)c1ccc(F)cc1	CHX counter 9.4
COc1ccc(C(=O)C2CCCN(C(=O)c3ccccc3C(C)=O)C2)cc1F (centres undefined)	Pf growth 96h inconclusive, CHX counter 30
Cc1ccnc(NC(=O)CCNC(=O)c2ccc(Br)cc2)c1	none (no result: Pf growth 96h, CHX counter, Shiga toxin inh, Pf growth 48h, SARS PLpro yeast)
Cc1ccc(-n2c(SCC(=O)N3CCOCC3)nc(O)cc2=O)cc1	Pf growth 96h inconclusive
C=CCN(c1ccc(C(=O)Nc2ccc3c(c2)OCO3)cc1)S(C)(=O)=O	CHX counter 13.3, Pf growth 48h inconclusive
CC(OCc1ccccc1)C(NC(=O)OC(C)(C)C)C(=O)NC1COC2CC(n3ccc(=O)[nH]c3=O)OC12 (centres undefined)	none (no result: Pf growth 96h, AMA1-RON2 inh, Pf growth 48h, SARS PLpro yeast)
O=C(Nc1ccc(-c2cn3ccsc3n2)cc1)c1ccc(F)c(S(=O)(=O)N2CCOCC2)c1	Pf growth 96h 9.3µM
O=C(Nc1ccc2c(c1)Cc1ccccc1-2)c1ccncc1	Pf growth 96h inconclusive, CHX counter 33, Shiga toxin inh 66
CC(=O)Nc1cccc(-c2ccnc3c2CC(C(=O)NCc2ccc(F)c(F)c2)O3)c1 (centres undefined)	none (no result: Pf growth 96h, CHX counter, Shiga toxin inh, Pf growth 48h, SARS PLpro yeast)
O=C(CCCN1C(=O)C2CC=CCC2C1=O)Nc1ccccc1F (centres undefined)	none
O=C(Cc1cccs1)NCc1ccc(F)cc1	CHX counter 22.5
CC(Sc1nc(-c2ccco2)nc2c1c(=O)n(C)c(=O)n2C)C(=O)O (centres undefined)	none
